# The campaign covered roughly 310,000 compounds. About 18,000 (5.8%) were called active. About 22% were inconclusive and are not listed. Calls follow the shape of the dose curve; as a rule, active = well fitted inhibition curve with a large enough effect; inconclusive = small, poorly fitted or top-dose-only effect, or another doubt; inactive = no such curve, though single readings can be large or run the other way. The full list was thinned out, with actives kept by preference.
# Experiment: Primary qHTS for delayed death inhibitors of the malarial parasite plastid, 48 hour incubation
# Conditions: P. falciparum luciferase growth in erythrocytes; series mostly up to 28.7 µM; activity change, negative = inhibition: at the top concentration
# From the text: The goal of this screen is to discover new antimalarial compounds that act by inhibiting the development of the apicoplast in the malarial parasite Plasmodium falciparum. The biochemical processes that make this organelle essential for erythrocytic stage parasites are not well understood. However, antibiotics such as azithromycin and tetracycline, which target the apicoplast translational machinery, have a potent antimalarial effect.
# We have developed a cell-based assay that measures parasite growth based on the expression of an integrated copy of a firefly luciferase reporter. To detect small molecules that cause this "delayed death" phenotype, erythrocytes infected with the luciferase-expressing parasites were incubated with compounds for either one or two generations, corresponding to 48 and 96 hours, respectively. Compounds that inhibit parasite growth in the second generation, but not the first, should be enriched in antimalarials that target the apicoplast. Growth inhibition is detected by a decrease in luciferase activity.
# Assay Provider: David Fidock and Eric Ekland, Columbia University
# Keywords: NIH Roadmap, MLPCN, MLI, MLSMR, qHTS, NCGC, qHTS, malaria, luciferase, viability
# Four microliters of culture medium (RPMI 1640 with 0.5% w/v Albumax (GIBCO), 24 mM sodium bicarbonate and 10 ug/mL gentamycin) were dispensed by a Multi-drop Combi into white solid 1536-well plates (Grenier) and 23 nL compound was added by a pin tool. Four microliters of infected erythrocytes (2% hematocrit, 0.1% parasitemia final concentration) in culture medium were dispensed and the plates incubated for 48 hours at 37 C in 5% CO2. Two microliters of luciferase detection reagent was added and luminescence was detected by a ViewLux (PerkinElmer) reader.
# % is scaled to controls: 0 for no effect and ±100 for the full control effect; potency is read from the fitted curve at half-maximal effect.
Compound,"activity change, negative = inhibition",Potency
Cc1cc(NC(=O)CSC2=NS(=O)(=O)c3cc(Cl)ccc3N2)no1,15.9% (inactive),
COc1ccc(-c2onc3ccc(C(C)=O)cc23)cc1,35.4% (inactive),
Cc1ccn(CCC(=O)N2c3ccccc3CC2C)n1 (stereo not given),-0.0677% (inactive),
Cc1ccc(C)c(NC(=O)c2ccc3nccnc3c2)c1,39.5% (inactive),
COc1cc(NC(=O)c2ccccc2)c(OC)cc1NC(=O)Cc1ccccc1,-22.9% (inactive),
Cc1ccc(S(=O)(=O)NCc2ccc(C(=O)NC3CCC(C)CC3)cc2)cc1 (stereo not given),-18.1% (inactive),
O=C(NC1CCCCC1)C1CCC(CNS(=O)(=O)c2ccccc2)CC1 (stereo not given),7.51% (inactive),
CN1CCN(C(=O)C(=O)c2cn(CC(=O)N3CCCC3)c3ccccc23)CC1,-0.113% (inactive),
O=C(COc1ccc2ccc(=O)oc2c1)NCC(O)c1ccccc1 (stereo not given),18.9% (inactive),
CCC(=O)Nc1nc(C)c(C(=O)Nc2cccc(Cl)c2)s1,-17% (inactive),
COc1cccc(CNC(=O)CCC2CCCN(C(=O)c3ccc(F)c(Cl)c3)C2)c1 (stereo not given),-19% (inactive),
Cc1n[nH]c(=O)n1-c1ccc(Oc2ccccc2)cc1,87.2% (inactive),
CC(=O)c1nc2ccccc2n1Cc1ccccc1,18.9% [at 0.00184 µM] (inactive),
CN(C)c1nccc(NCc2ccccc2)c1C#N,12.3% (inactive),
O=S(=O)(c1ccc2c(c1)OCCO2)N1CCc2ccccc21,-4.28% (inactive),
CCOC(=O)C1(CCOC)CCN(Cc2ccc(C(=O)OC)cc2)CC1,,10.4 µM (active)
Cc1cc(C)cc(NC(=S)NC2CC3CCCC(C2)N3Cc2cccs2)c1 (stereo not given),,9.28 µM (active)
C/C=C/C(=O)OCc1csc(CC(=O)Nc2ccccc2C)n1,24.7% (inactive),
O=C1OC(c2ccc(Cl)cc2)=N/C1=C\c1cccnc1,8.84% (inactive),
Brc1ccccc1/C=N/Nc1nc2ccccc2o1,122% (inactive),
COc1cc2ccccc2cc1C(=O)Nc1ccccc1C,194% (inactive),
COc1ccccc1CNC(=O)Cn1cc2c(n1)CCCC2,5.3% (inactive),
CCc1ccc(N(CC(=O)NCc2cccnc2)S(=O)(=O)c2ccccc2)cc1,97.9% (inactive),
COc1ccc(C(=O)NC(=S)NC2CCCCC2)cc1,-27.2% (inactive),
COCC(=O)Nc1c(C(=O)N2CCCC2)oc2ccccc12,26.7% (inactive),
COc1cccc(C2=CC(=O)C[C@H](c3ccc(F)cc3)C2)c1OC,0% (inactive),
Cc1ccc(NC(=O)CSc2nn3c(=O)c(C)nnc3s2)cc1Cl,,13.1 µM (active)

Compound,"activity change, negative = inhibition",Potency
COc1cc(C(C)=O)ccc1OC(C)C(=O)Nc1ccc(S(=O)(=O)N2CCCC2)cc1 (stereo not given),-18.1% (inactive),
O=C(CSc1nccc(=O)[nH]1)Nc1ccc(N2CCOCC2)c(Cl)c1,23.8% (inactive),
CC(=O)Oc1ccc(-c2nc3c(C)cccc3c(=O)o2)cc1,-7.88% (inactive),
CC1CCCCC1NC(=O)COC(=O)Cc1ccc(Cl)cc1 (stereo not given),12.1% (inactive),
NC(=O)c1c(NC(=O)c2ccccc2)sc2c1CCCC2,225% (inactive),
COc1ccc(S(=O)(=O)Nc2cc(C)on2)cc1NC(C)=O,-8.24% (inactive),
CC(CN1CCC(n2nccc2NC(=O)C2CCCC2)CC1)c1ccccc1 (stereo not given),33.6% (inactive),
CN1CCN(CCCNC(=O)c2ccc(/C=C3\Oc4ccccc4N(Cc4ccc(Cl)cc4)C3=O)cc2)CC1,,1.65 µM (active)
O=C(N/N=C/c1cccc(O)c1)c1cc2c(ccc3ccccc32)o1,-1.63% (inactive),
Cn1nccc1/C=N\NC(=O)c1ccc(Cl)cc1,15% (inactive),
Cc1ccccc1-n1c(SCC(=O)Nc2cccc3ccccc23)nc(O)cc1=O,,13.1 µM (active)
O=C(COc1ccc2c3c(c(=O)oc2c1)CCCC3)NCC(O)c1ccccc1 (stereo not given),0.369% (inactive),
CCOC(=O)C1CCCN(CCSc2ccc(C)cc2)C1 (stereo not given),32.6% (inactive),
CSCCC(NC(=O)c1ccccc1)C(=O)N1CCN(Cc2ccc(Cl)cc2)CC1 (stereo not given),,2.94 µM (active)
CCc1cccc(C)c1NC(=O)COC(=O)CC1CCCC1,22.5% (inactive),
COc1ccc(C(C)NC(=S)NC2CCCCC2)cc1OC (stereo not given),,2.08 µM (active)
O=C(NCCc1ccc(F)cc1)c1n[nH]c2ccccc12,62.1% (inactive),
Cn1c(=O)c2[nH]c(NCC3CCCO3)nc2n(-c2ccccc2)c1=O (stereo not given),-0.65% (inactive),
O=C1NC(=O)C(c2ccc(Cl)cc2)N1 (stereo not given),11.5% (inactive),
CCCNC(=O)CSc1nc(Cc2ccccc2)nc2ccccc12,,inactive
Cc1ccc(C(=O)O/N=C(\N)c2ccccn2)cc1Cl,-84.4% (inactive),
Cc1cc(C)nc(N/N=C/c2c(CO)cnc(C)c2O)n1,,10.4 µM (active)
O=C(NC(=S)NC1CCS(=O)(=O)C1)c1cccc([N+](=O)[O-])c1 (stereo not given),11.5% (inactive),
Clc1ccc(C(Cn2ccnc2)OCc2ccsc2Cl)c(Cl)c1 (stereo not given),,4.26 µM (active)
Cc1ccc2[nH]c(=O)c(CN(C)S(=O)(=O)c3cccc4nonc34)cc2c1,21.1% (inactive),
COc1ccc2c(c1)C=CC1(O2)N(CCO)c2ccccc2C1(C)C (stereo not given),,13.1 µM (active)
CC(C(=O)c1ccc(-c2ccccc2)cc1)[n+]1cccc(Br)c1 (stereo not given),43.3% (inactive),

Compound,"activity change, negative = inhibition",Potency
COCCN(Cc1ccccc1)C(=O)Cc1ccc(S(=O)(=O)N2CCOCC2)s1,,10.4 µM (active)
CCOC(=O)CNc1nc(Cl)nc(Nc2ccc(OC)cc2OC)n1,122% (inactive),
CC1(C)O[C@@H]2[C@H](O1)[C@@H](COS(=O)(=O)O)O[C@H]2n1cnc2c(=O)[nH]cnc21,40.8% (inactive),
COc1ccc(-n2c(C)cc(C(=O)COC(=O)c3cc(OC)c(OC)cc3NC(=O)c3cccs3)c2C)cc1,,4.15 µM (active)
O=C(CN(c1cc(C(F)(F)F)ccc1Cl)S(=O)(=O)c1ccccc1)NCc1cccnc1,-14% (inactive),
CC[N+](C)(CC)CCC[n+]1c(-c2ccccc2)c2cc(N)ccc2c2ccc(N)cc21,,1.85 µM (active)
COc1ccc(Nc2nc(NCc3ccco3)nc(N/N=C/c3ccccc3Cl)n2)cc1,,10.4 µM (active)
CN(C)c1cccc(C(=O)N2CCC(n3nccc3NC(=O)C3CCOC3)CC2)c1 (stereo not given),-2.94% (inactive),
Cc1cc(C)n2nc(CNS(=O)(=O)c3c(F)c(F)c(F)c(F)c3F)nc2n1,0% (inactive),
S=c1[nH]nc(-c2cc(-c3ccsc3)n[nH]2)n1-c1ccccc1,25.4% (inactive),
Cc1ccc(-c2nn(-c3ccccc3)cc2/C=C2\SC(=S)N(CCCCCC(=O)O)C2=O)o1,,4.65 µM (active)
S=C(NCCc1ccccc1)Nc1ccccc1,16.9% (inactive),
Cc1cccc(CN2CCC(CNC(=O)Nc3ccc(F)c(Cl)c3)CC2)c1,,10.4 µM (active)
N#Cc1c(NC(=O)CCCN2C(=O)c3ccccc3C2=O)oc(-c2ccccc2)c1-c1ccccc1,11.4% (inactive),
Cc1cc(C(F)F)nn1CC(=O)NC1CCCCCC1,10.4% (inactive),
CS(=O)(=O)N(CC(=O)N1CCOCC1)c1cccc(Cl)c1Cl,0.916% (inactive),
CC1CCN(C(=O)C2CCN(S(=O)(=O)N3CCC4(CC3)OCCO4)CC2)CC1,-24.5% (inactive),
O=C(Cc1ccccc1)Nc1ccc(C(=O)Nc2ccccc2C(=O)O)cc1,-11.1% (inactive),
CC[C@]1([C@H]2O[C@@H]([C@@H]3O[C@](O)(CO)[C@@H](C)C[C@H]3C)C[C@H]2C)CC[C@@H]([C@]2(C)CC[C@@]3(C[C@@H](O)[C@@H](C)[C@@H]([C@H](C)[C@H](OC)[C@H](C)C(=O)O)O3)O2)O1,,0.0169 µM (active)
C(=N\N1CCN(c2ccccn2)CC1)/C1=C(N2CCOCC2)C(=C/c2ccccc2)/CC1,,10.4 µM (active)
CNC(=O)C1CC(=O)N(c2ccc(OCC(=O)Nc3ccccc3C)cc2)C1 (stereo not given),51.2% (inactive),
COc1ccc(C(=O)NC2CCN(C(=O)Nc3ccc(F)cc3)CC2)cc1,-0.699% (inactive),
O=C(NC1CCCC1)C(c1ccc(N2CCOCC2)cc1)N(C(=O)c1ccco1)c1ccccc1F (stereo not given),,10.4 µM (active)
O=C(CCl)NNc1nc(-c2ccccc2)c2cc(Cl)ccc2n1,3.75% (inactive),
CC(=O)c1cccc(CN2CCC(CO)(Cc3ccccc3)CC2)c1,-7.63% (inactive),
Cc1ccc(S(=O)(=O)CC(=O)Nc2nnc(C)s2)cc1,-2.59% (inactive),
COc1cc(-c2cc(C(=O)OCC(=O)Nc3ccc4c(c3)OCO4)c3ccccc3n2)cc(OC)c1OC,0.182% (inactive),

Compound,"activity change, negative = inhibition",Potency
O=C1c2cccc3cccc(c23)C(=O)N1CCCCCc1n[nH]c(=S)o1,-2.6% (inactive),
CCc1cccc(C)c1NC(=O)COC(=O)CNC(=O)c1cccs1,2.83% (inactive),
CC(C)C[C@H](NC(=O)C1CC(=O)N(c2ccc3c(c2)OCCO3)C1)C(=O)NC1CCCC1 (stereo not given in full),-6.29% (inactive),
CN(C)S(=O)(=O)c1ccc(N2CCCC2)c(C(=O)Nc2ccc(Br)cc2F)c1,,5.22 µM (active)
COc1ccc(-n2cc(CN(C)Cc3n[nH]c(=O)[nH]3)c(-c3cccc(F)c3)n2)cc1,-3.86% (inactive),
CCOc1ccc2[nH]c(C(=O)N/N=C/c3cccc(OC)c3OC)cc2c1,38% (inactive),
Cn1c(=O)c2c(nc(NCCNC(=O)c3ccco3)n2Cc2ccccc2F)n(C)c1=O,-25.8% (inactive),
COCC(=O)N1CCCC(C(=O)c2ccc(C(F)(F)F)cc2)C1 (stereo not given),-0.209% (inactive),
O=C1CCCC2=C1C(c1ccccc1)n1c(s/c(=C/c3cccc(F)c3)c1=O)=N2 (stereo not given),3.37% (inactive),
CN(CC(=O)Nc1ccc(OC(F)(F)F)cc1)C(=O)C1CCC1,-18.1% (inactive),
O=C(CCCCCn1c(=S)[nH]c2ccsc2c1=O)NC1CCCCC1,-9.79% (inactive),
Cc1cccc(NC(=O)Nc2cccc(Oc3c(F)c(F)c(F)c(F)c3F)c2)c1,,4.15 µM (active)
O=C(Nc1cccc(C(F)(F)F)c1)c1cnccn1,33.4% (inactive),
CCCn1nnnc1NCc1ccc(OC)cc1,54.3% (inactive),
O=C(NCCSc1ncc(-c2ccccc2)[nH]1)c1ccco1,2.49% (inactive),
COc1ccc2oc(=O)cc(CN3CCOCC3)c2c1,-29% (inactive),
COc1cccc(C(=O)NNS(=O)(=O)c2ccc(F)cc2)c1,23.1% (inactive),
O=C(NC(=S)N1CCCCC1c1cccnc1)c1ccccc1 (stereo not given),0.637% (inactive),
Cc1ccc(S(=O)(=O)n2cccc2CO)cc1,17.4% (inactive),
CC(C)c1ccc(S(=O)(=O)N2CCC3(CC2)OCCO3)cc1,-3.34% (inactive),
CC(C)Cc1cc(C(=O)Nc2cc(Br)ccc2O)no1,,1.85 µM (active)
CCC(=O)c1ccc(OCC(=O)OCC(=O)NC2CCCCCC2)cc1,-18.2% (inactive),
CC(C)=N/N=C1/NC(=O)C(Cc2ccccc2)S1 (stereo not given),-27.8% (inactive),
O=C(COC(=O)Cc1ccc(F)cc1)Nc1cc(S(=O)(=O)N2CCOCC2)ccc1N1CCCC1,5.29% (inactive),
